Measurements published in PubChem BioAssay AID1117319 (Southern Research Institute, 2015).
“And” between values parts separate entries of the source, which are not always exact repeats. Equal values may be shown once. Hit rate of the full screen: of about 260,000 compounds, about 1,500 (0.58%) were called active. Not shown: some 5% with an inconclusive outcome.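 Rule for the calls: active = inhibition above a set limit at one or more doses, reproduced on every date tested; inconclusive = results disagree between test dates, or hit never tested in dose response; inactive = the rest.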 The list is a sample of the results. Entries with a potency or affinity are not part of this list.

biological target: Virion infectivity factor (Human immunodeficiency virus type 1 group M subtype B (isolate BH10)) + Virion infectivity factor (Human immunodeficiency virus type 1 group M subtype B (isolate BRU/LAI)) + Virion infectivity factor (Human immunodeficiency virus type 1 group M subtype B (isolate PCV12)) + Virion infectivity factor (Human immunodeficiency virus type 1 group M subtype B (isolate HXB2)) + DNA dC->dU-editing enzyme APOBEC-3G (Homo sapiens) (UniProt P69720+P69721+P69722+P69723+Q9HC16); test: HIV-1 Vif–A3G interaction blockers – biochemical, TR-FRET, GST-Vif 1-94, biotin-A3G peptide, dose response retest, primary screen (AID 1117319); details: TR-FRET GST-Vif / biotin-A3G peptide binding; hits give high values;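 note: Vif residues 1-94 fused to GST binding biotinylated APOBEC3G peptide 110-148; 0% = full assay without inhibitor and 100% = GST in place of GST-Vif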

inhibition, inactive:
CC(=O)Nc1cccc(NC(=O)COc2ccccc2C)c1 -7.35%
Cc1noc(C)c1COc1cccc(C(=O)N(C)Cc2cccs2)c1 -1.46%
COc1ccc2c(c1O)C(=O)c1ccccc1C2=O 23.1%
CC1(C)CC(=O)C(N=Nc2ccc(OC(F)F)cc2)=C(O)C1 12.4%
Cc1cccc(NC(=O)c2ccc(C)c(S(=O)(=O)N3CCCCC3)c2)n1 2.93%
Cc1ccccc1NC(=O)COC(=O)c1cc(=O)c2ccccc2o1 -5.37%
Oc1ccc(/C=N/N(c2ccccc2)c2ccccc2)cc1O 26.2%
CC(=O)Nc1ccc(N=Cc2ccc(OCc3ccccc3)cc2)cc1 21.2%
NC(N)=N/N=C/c1ccc(OCc2ccccc2)cc1 -2.74%
Oc1ccc(/C=N/N=C/c2ccc(O)cc2)cc1 4.98%
COc1ccc(/C=N/N=C/c2ccc(OC)c(O)c2)cc1O -4.01%
O=Cc1ccc(O)c(O)c1 0.2%
Cc1nc(SC(C)C(=O)c2c(N)n(C)c(=O)n(C)c2=O)c2c(C)c(C)sc2n1 (stereo not drawn) -0.67%
CCOc1ccc(NC(=O)C(C)Sc2nnnn2C)cc1 (stereo not drawn) 0.56%
COc1cccc(NC(=O)CN(C)C(=O)CN2C(=O)NC(C)(c3ccc4ccccc4c3)C2=O)c1 (stereo not drawn) 9.34%
Cc1ccc(C)c(NS(=O)(=O)c2ccc(OCC(=O)N3CCCC3)cc2)c1 1.52%
CS(=O)(=O)c1ccc(C(=O)OCC(=O)NC(=O)Cc2ccccc2)cc1 -0.73%
COc1ccc(-n2c(SCC(C)=O)nc3sc(C)c(C)c3c2=O)cc1 -12.1%
CC(C)(C)c1c(Cl)c(O)c(-c2ccccc2)c(=O)n1-c1ccccc1 11.4%
CCN(c1ccccc1)S(=O)(=O)c1ccc2c(c1)N(C(C)=O)CCS2 -1.04%
COc1ccccc1-c1nn(-c2ccccc2)cc1C(=O)NCC(c1ccco1)N1CCCC1 (stereo not drawn) 1.07%
CCOC(=O)N1CCN(S(=O)(=O)c2ccc(OC)c(Cl)c2Cl)CC1 3.84%
Fc1ccc2c(c1)c1n[nH]c(=S)nc1n2CCc1ccccc1 0.89%
O=C(Nc1ccc2c(c1)C(=O)c1ccccc1-2)c1ccccc1 4.11%
O=C1C=C(Nc2ccccc2)C(=O)c2ccccc21 1.37%
NC(Cc1ccc2nonc2c1)C(=O)O (stereo not drawn) 17.1%
CC(C)C(=O)NN(C(=O)c1ccccc1)c1ccccc1 -2.08%
O=C(c1ccccc1)N(Nc1ccccc1)c1ccccc1 11.5%
COc1ccc2cc(C#N)c(Nc3cccc(F)c3)nc2c1 -0.27%
S=c1[nH]nc(NC2CCCCC2)s1 2.41%
CCOc1cc(C2Nc3ccccc3C(=O)N2c2ccccc2)ccc1O (stereo not drawn) 24.7%
COc1cc(C2Nc3ccccc3C(=O)N2c2ccccc2OC)ccc1O (stereo not drawn) -3.51%
CCCCOC(=O)c1cccc(NC(=O)CCC(=O)O)c1 -3.12%
NC(=O)c1ncc(C(F)(F)F)cc1Oc1cccnc1 -3.05%
CCN(C(=O)COC(=O)CNC(=O)c1ccc2ccccc2c1)C1CCS(=O)(=O)C1 (stereo not drawn) 11.8%
CCc1ccc(NC(=O)C2CCN(S(C)(=O)=O)CC2)cc1 -4.22%
Cc1ccc(NC(=O)C2CC3CCC2C3)c(Br)c1 (stereo not drawn) -0.68%
COc1ccc(NC(=O)C(NC(C)=O)C(=O)NCc2ccccc2OC)cc1 (stereo not drawn) 19.8%
COc1cc2cccc(OC)c(=O)c2c(O)c1OC 4.6%
Oc1cccc2cc3cccc(O)c3c(O)c12 -5.93%
CCOC(=O)c1sc(NC(=O)Nc2ccc(F)cc2)nc1C 24.7%
Nc1ccc(N2CCCCC2)c(Cl)c1 19.8%
Clc1ccccc1CN1CCN(c2ncccn2)CC1 -5.95%
CC1CCC2(CC1)NC(=O)N(CC(=O)NCc1ccc(Cl)cc1)C2=O (stereo not drawn) -14%
O=C(CNC(=O)c1ccc(Br)cc1)N/N=C/c1ccc[nH]1 -7.5%
Cc1nc2ccccc2c(-c2ccccc2)c1CC(=O)O -8.12%
Cc1nc2ccccc2n1CC(=O)c1ccccc1 6.29%
CCOC(=O)c1cnc2c(cnn2C)c1Cl 6.51%
COc1cc(OC)c(-c2oc3ccccc3c(=O)c2O)c(OC)c1 4.4%
COc1cc(OC)c2c(c1)OC(c1ccc(OC)c(OC)c1)C(O)C2=O (stereo not drawn) 5.17%
COc1ccc(C(=O)OCCN=C2NS(=O)(=O)c3ccccc32)cc1OC 0.81%
CC12CCCc3c(O)cc(=O)n(c31)-c1ccccc12 (stereo not drawn) 0.05%
O=C1/C(=C/c2cccs2)SC(=S)N1NS(=O)(=O)c1ccccc1 -2.36%
Cn1cccc1/C=C1\SC(=S)N(NC(=O)c2ccccc2O)C1=O 27.8%
COc1cc(/C=C2\SC(=S)N(NC(=O)c3ccccc3O)C2=O)ccc1O 5.15%
CC(/C=C1\SC(=S)N(NS(=O)(=O)c2ccccc2)C1=O)=C\c1ccccc1 -6.38%
O=C(NN1C(=O)/C(=C/c2cccs2)SC1=S)c1ccncc1 -1.89%
O=C(NN1C(=O)/C(=C/C=C/c2ccccc2)SC1=S)c1ccncc1 10.1%
Cc1c(C(=O)NCc2ccccn2)sc2nc(-c3ccc(F)cc3)cn12 0.67%
Cc1ccc(NC(=O)CC2C(=O)NC3CCCCC3N2C(=O)c2ccc(F)cc2)cc1C (stereo not drawn) 1.01% and 26.2%
Cc1nn(Cc2cccc(Oc3ccccc3)c2)c(C)c1NC(=O)NC12CC3CC(CC(C3)C1)C2 -5.96%
Clc1ccc(CSc2cc3c(nn2)-c2ccccc2CC3)cc1Cl -6.32%
CC1(C(=O)OCC(=O)Nc2ccccc2Cl)CC1(Cl)Cl (stereo not drawn) -10.2%
Cc1c(Cl)ccc(S(=O)(=O)NCCN2CCOCC2)c1Cl 6.83%
O=CN1CCN(C2CC(=O)N(c3ccc(Br)cc3)C2=O)CC1 (stereo not drawn) 22.2%
Cc1ccc(Oc2ccccc2/C=C/C(=O)O)cc1 7.01%
COc1cc(NC(=O)c2noc3c2CCCC3)c(OC)cc1Cl 11.1%
O=C(Nc1ccccc1C(=O)N1CCOCC1)c1noc2c1CCCC2 -4.02%
COC(=O)c1ccccc1NC(=O)c1noc2c1CC(C(C)(C)C)CC2 (stereo not drawn) -0.63%
Cc1ccc(NC(=O)c2noc3c2CCC3)cc1C -3.45%
COC(=O)c1ccccc1NC(=O)c1noc2c1CCCC2 3.34%
CC(=O)c1ccc(NC(=O)c2noc3c2CCC3)cc1 -4.79%
COc1ccc(Cl)cc1NC(=O)c1noc2c1CCCC2 -11.1%
CC(C)(C)C1CCc2onc(C(=O)Nc3ccc(F)cc3F)c2C1 (stereo not drawn) 2.83%
CCS(=O)(=O)c1ccc(-c2csc(-c3ccc(Cl)cc3)n2)c(Cl)c1Cl 2.97%
CN(CCCNC(=O)CCCOc1cc(=O)n(C)c2ccccc12)Cc1ccccc1 4.88%
CN(C)C(CNC(=O)c1cccc(S(=O)(=O)NCc2ccccc2)c1)c1ccco1 (stereo not drawn) 0.14%
O=C(CC1SC(N2CCCC2)=NC1=O)Nc1ccc(C(=O)NCc2ccc(F)cc2)cc1 (stereo not drawn) 4.94%
COc1cc(OC)cc(-n2nnnc2SCC(=O)NCc2cccs2)c1 6.88%
O=C(O)CCCCCNS(=O)(=O)/C=C/c1ccccc1 1.37%
CCN(CC(=O)Nc1ccc(NC(C)=O)cc1)C(=O)/C=C/c1c(C)nn(-c2ccc(F)cc2)c1Cl 0.81%
COC(=O)c1ccccc1NC(=S)NC(=O)C1CC1 0.95%
COC(=O)c1ccccc1NC(=S)NC(=O)C1CCCCC1 -4.52%
COc1cc(NCc2ccccc2O)c2ncccc2c1 3.48%
COc1cc(NCCCCC(C)N)c2nccc(C)c2c1 (stereo not drawn) 9.33%
CCOC(=O)c1ccc(Oc2nc(N(C)C)nc(N3CCOCC3)n2)cc1 -15.9%
CN1CCN(c2nnc(-c3ccc(Cl)cc3)c3ccccc23)CC1 3.71%
Cc1ccc(C)c(/C=N/n2cc(-c3ccccc3)[nH]c2=S)c1 -9.36%
Cc1ccc(-c2cc(-c3ccc(C)o3)nc(N)c2C#N)cc1 27.2%
Cc1cc(-c2ccc(Cl)cc2)c(C#N)c(N)n1 -1.08%
Cc1ccc(-c2cc(-c3ccc(Cl)cc3)c(C#N)c(N)n2)o1 24.5%
Cc1ccc(-c2cc(-c3ccc(F)cc3)c(C#N)c(N)n2)o1 18.2%
Cc1ccc(CNC(=O)c2ccc(CN3CCOCC3)cc2)cc1 32.3%
Cc1[nH]c2ccccc2c1C(=O)NS(=O)(=O)Nc1ccc(Cl)cc1 12.1%
CN(C)S(=O)(=O)c1ccc(C(=O)Nc2nnc(-c3cccs3)o2)cc1 27.3%
O=C(Nc1ccc(N2CCN(C(=O)c3ccc(Cl)cc3)CC2)cc1)c1ccc(Br)o1 10.6% and 6.22%
COC(=O)c1c(NC(=O)Cc2cccs2)sc2c1CCCC2 29.5%
CCOC(=O)c1c(NC(=O)Cc2cccs2)sc2c1CCCC2 -5.96%
